# Source: PubChem BioAssay (The Scripps Research Institute Molecular Screening Center)
# M1 ag parental: nonselective activator or artifact in parental CHO-K1 cells. activation, % at 3 µM. AID 602248. hit rate 0.48% among 360,000. Fluo-8 calcium fluorescence; scaled to maximal ATP response, vehicle zero; in the data active = activation above about 15%;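 also: untransfected CHO-K1 host cells lacking M1 receptor as counterscreen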
# CHO-K1 Ca antag: nonselective inhibitor or artifact in parental CHO-K1 cells. inhibition, % at 3 µM. ATP-induced calcium, Fluo-8 fluorescence. hit rate 0.6% among 360,000;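 active = inhibition above a per-plate cutoff, the plate's mean sample inhibition plus 3 SD, cut at about 24% in these data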
# M1 PAM: human CHRM1 positive allosteric modulation; hit rate 0.088% among 360,000; activation, % at 3 µM; AID 588819; P11229; CHO-K1 hM1, Fluo-8 calcium fluorescence, ACh EC20; 0% = ACh EC20, 100% = maximal ACh; in the data active = activation above about 19%, passing the limit was not always enough
# Target sequence (P11229 whole entry, looked up): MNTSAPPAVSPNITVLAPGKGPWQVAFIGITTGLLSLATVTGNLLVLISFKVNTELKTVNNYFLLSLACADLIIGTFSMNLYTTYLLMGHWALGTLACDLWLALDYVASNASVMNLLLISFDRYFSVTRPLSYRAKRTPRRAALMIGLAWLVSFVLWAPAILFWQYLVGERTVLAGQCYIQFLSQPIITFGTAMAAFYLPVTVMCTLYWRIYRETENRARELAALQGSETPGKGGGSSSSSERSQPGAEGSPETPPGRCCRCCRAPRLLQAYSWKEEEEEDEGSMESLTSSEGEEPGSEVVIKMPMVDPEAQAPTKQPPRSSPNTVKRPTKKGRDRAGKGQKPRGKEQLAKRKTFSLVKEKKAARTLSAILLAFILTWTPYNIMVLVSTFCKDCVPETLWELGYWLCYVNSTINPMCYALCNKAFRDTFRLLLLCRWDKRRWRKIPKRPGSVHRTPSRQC
# CHRM1 agonist: human M1 muscarinic receptor agonism; CHO-K1 hM1, Fluo-8 calcium fluorescence, agonist mode; 0% DMSO, 100% acetylcholine EC100; hit rate 0.33% among 360,000; P11229; AID 588814; activation, % at 3 µM;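 active = activation above the run's mean compound activation plus 3 SD, cut at about 16% in these data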;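 also: peak over basal fluorescence ratio within a 140 s kinetic read after compound addition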
# M1 antag: blocks human M1 muscarinic receptor. P11229. CHO-K1 hM1, Fluo-8 calcium fluorescence, ACh EC80 antagonist. inhibition, % at 3 µM. hit rate 1.3% among 360,000;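 active = percent inhibition above its own plate's cutoff, namely the mean of that plate's compound wells plus 3 SD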;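 also: peak over basal fluorescence ratio during 140 s after agonist addition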
# M1 PAM parental: M1 PAM counterscreen hit in parental CHO-K1 cells | hit rate 0.02% among 360,000 | AID 602247 | activation, % at 3 µM | ATP EC20, Fluo-8 calcium fluorescence; 0% at ATP EC20, 100% at ATP max;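 active = activation above the run cutoff, the mean activation of all test compounds plus 3 SD, cut at about 40% in these data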;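 also: peak over basal fluorescence ratio in a 140 s read after ATP addition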
# Hits are given with their value; 0 = inactive; - = no result given; ! = a repeat was not active. Hits are enriched below; roughly 2.3% of the tested compounds scored in any of these assays.
SMILES,M1 ag parental,CHO-K1 Ca antag,M1 PAM,CHRM1 agonist,M1 antag,M1 PAM parental
Cc1ccc(CS(=O)Cc2ccc(C(=O)NCc3ccc(OC(C)C)cc3)o2)cc1 (stereo not drawn),0,0,0,0,0,0
CC[C@@H](C)[C@@H](C(=O)N1CCN(C(=O)OC(C)(C)C)CC1)n1cc(CCCCNC(=O)OC(C)(C)C)nn1,0,0,0,0,36,0
Cc1cc(O)ccc1-c1cc(C(=O)NCc2ccc(F)cc2)[nH]n1,0,0,0,25.1,0,0
C=CCN(c1ccccc1)S(=O)(=O)c1cccc(C(=O)NC2CCN(Cc3ccccc3)CC2)c1,0,0,0,0,0,0
CCOc1ccccc1N1CCN(C2=C(NS(=O)(=O)c3cccs3)C(=O)c3ccccc3C2=O)CC1,0,0,0,0,59.7,0
C(=C\c1ccccc1)/CN1CCN(C(c2ccnc3ccccc23)c2nnnn2-c2ccc3c(c2)OCCO3)CC1 (stereo not drawn),0,0,0,0,0,0
COc1cc(C)ccc1OCc1cc(C(=O)N2C[C@H]3CC[C@H]2C3)no1,0,0,0,0,0,0
Cc1ccc(NS(=O)(=O)c2ccc(C(=O)Nc3nncs3)cc2)cc1,0,0,0,0,0,0
Cc1ccc(C)c(CSC2=NCCN2S(=O)(=O)c2ccccc2)c1,0,0,0,0,0,0
OC(CN1c2ccccc2Sc2ccccc21)Cn1nnc2ccccc21 (stereo not drawn),0,0,0,0,0,0
Cc1cccc(CS(=O)(=O)c2ncc(CO)n2C)c1,0,0,0,0,0,0
Cc1cc(C)c(NN=c2c(=O)c3ccccc3c2=O)c(C)c1,0,0,0,0,34,0
C=CCN(C(=O)CN1CCOCC1)c1nc(C)c(-c2ccccc2)s1,0,0,0,0,0,0
COc1ccc(C(=O)C2CCCN(Cc3cnc(N4CCOCC4)s3)C2)c(OC)c1 (stereo not drawn),0,0,0,0,0,0
O=C(Nc1cccc(C(=O)N2CCOCC2)c1)C1CC1,0,0,0,0,0,0
COC(=O)c1ccc(CSc2ncnc3c2oc2ccccc23)o1,0,0,0,0,0,0
O=C(NCc1ccccn1)c1ccc(OC2CCN(Cc3ccccc3)CC2)cc1,0,0,0,0,0,0
Clc1ccc(CN2CCC(Cc3ccccc3)CC2)cc1,0,0,0,0,44.8,0
O=C(/C=C/Nc1ccccc1)c1ccc(Oc2ncccn2)cc1,0,26,0,0,0,0
CCOCc1c(C(=O)Nc2ccccc2N2CCN(C)CC2)oc2ccccc12,0,0,0,0,0,0
COc1ccc(/C=N/NC(=O)c2ccc(-c3ccccc3)cc2)cc1O,0,0,0,0,0,0
CCOC(=O)C1CCCN(C(=O)c2[nH]c(C(F)(F)F)nc2-c2ccccc2)C1 (stereo not drawn),0,0,0,17,0,0
Cc1cccc(CS(=O)(=O)Cc2ccc(C(=O)NCc3cccs3)o2)c1,27.5,0,0,0,0,0
O=C(c1cccc(S(=O)(=O)N2CCN(c3ccc(F)cc3)CC2)c1)N1CCCC(C(F)(F)F)C1 (stereo not drawn),0,0,0,0,34,0
Cc1ccc2c(c1)N(CC(=O)N1CCCCC1)C(=O)C(C)O2 (stereo not drawn),0,0,0,0,0,0
SMILES,M1 ag parental,CHO-K1 Ca antag,M1 PAM,CHRM1 agonist,M1 antag,M1 PAM parental
CC(NC(=O)c1ccc(S(=O)(=O)NCc2ccco2)cc1)c1ccc(F)cc1 (stereo not drawn),0,0,0,0,0,0
CCc1nc2ccc(C(=O)Nc3ccc(NC(C)=O)cc3)cn2c1N(C)CCCc1ccccc1,0,0,0,0,47,0
CN(Cc1ccccc1)C(=O)COC(=O)C1CCN(S(=O)(=O)c2ccc(Cl)c(C(F)(F)F)c2)CC1,0,0,0,0,0,0
Cc1cccc(Nc2nc(N)nc(CCl)n2)c1,20,0,0,0,0,0
CCOc1ccc(S(=O)(=O)Nc2ccc(C(=O)N3CC(C)OC(C)C3)cc2)cc1 (stereo not drawn),17,0,0,33,0,0
CN(N=C(c1ccccc1)c1ccccc1)c1ccccc1,0,0,0,0,0,0
CC(C)c1cc(C(=O)OCC(=O)NC(=O)NCc2ccco2)c(O)c(C(C)C)c1,0,0,0,0,0,0
CN1CCN(c2ccc(NC(=O)c3cccc(S(=O)(=O)N4CCCC4)c3)cc2)CC1,0,0,0,0,47,0
CCN(CC)CCNC(=O)C12CC3CC(CC(C3)C1)C2,0,0,0,0,0,0
CC(C)C(=O)N[C@H]1CCC2C3CC=C4C[C@@H](O)CC[C@]4(C)C3CC[C@@]21C (stereo partly drawn),0,0,0,0,0,0
CCOC(=O)CSc1ccc(C(=O)NCCCN2CCOCC2)cc1[N+](=O)[O-],0,0,0,0,65,0
Cc1c(C(=O)NCC(c2ccco2)N2CCCC2)sc2ccccc12 (stereo not drawn),0,0,0,0,0,0
O=C1C(=O)N(CCS(=O)(=O)c2ccccc2)c2ccc(Cl)cc21,0,0,0,17,0,0
O=C(CN1CCN(S(=O)(=O)c2ccc(Cl)cc2)CC1)c1ccc(O)c(O)c1,0,0,27.0,0,0,0
Cc1ccc(C(C(=O)NC2CCCC2)N(Cc2ccc3c(c2)OCO3)C(=O)c2snc(C(N)=O)c2N)cc1 (stereo not drawn),0,0,0,0,24,0
Cc1ccc(C(O)(CCN2CCCCC2)c2ccccc2)cc1 (stereo not drawn),0,0,0,0,101,0
COc1ccc(-c2nc3c(c(SCC(=O)N4CCOCC4)n2)COC(C)(C)C3)cc1,0,30,0,0,0,0
CN(CCOC(=O)C1c2ccccc2Oc2ccccc21)C(C)(C)C,0,0,0,0,98,0
